Many of the other results were omitted from the sample, so hits are more common in it than they were.
L3MBTL1 block: qHTS Assay for the Inhibitors of L3MBTL1; Lethal(3)malignant brain tumor-like protein 1 (Homo sapiens), Q9Y468; AlphaScreen L3MBTL1–H3K9me1 peptide binding; 230,000 tested, 0.66% active; Potency, µM (top dose mostly 57.1 µM), for inactives: at the top dose activity, negative = inhibition, most hits filed as inhibitors; AID 485360, 2010; further: nearly all actives have a fitted effect of over 60% in size
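Read-out is AlphaScreen signal from streptavidin donor and nickel chelate acceptor beads (10 ug/mL final each) bridging L3MBTL1 (50 nM) and biotinylated K9-monomethylated H3(1-15) peptide (75 nM), after 30 min compound exposure at room temperature.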
GoLoco inh red: qHTS Assay for Inhibitors of RGS12 GoLoco Motif Activity (Red Fluorophore); Gai1:RGS12 GoLoco peptide FP, rhodamine, 10 min; Guanine nucleotide-binding protein G(i) subunit alpha-1 (Homo sapiens), P63096; 230,000 tested, 0.44% active; Potency, µM (highest dose often 61.6 µM), inactives show top-dose activity, negative = inhibition, actives largely listed as inhibitors; active means well fitted inhibition curve with a large enough effect, not every such curve was filed as active; inactive means no such curve, though single readings can be large or run the other way; further: nearly all actives have a fitted effect of over 30% in size
BLM helicase inh: qHTS Assay for Inhibitors of Bloom's syndrome helicase (BLM). RecQ-like DNA helicase BLM (Homo sapiens), P54132. recombinant BLM DNA unwinding, fluorescence dequenching. Potency, µM (titrated, usually from 56.1 µM), without a hit: at the highest dose activity change, negative = inhibition, usual class: inhibitors. 350,000 tested, 0.2% active. AID 2528, 2010;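 further: plate controls were vehicle for no effect and no enzyme for full effect; nearly all actives have a fitted effect of over 35% in size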
RECQ1 inh: qHTS Assay for Inhibitors of RecQ-Like Dna Helicase 1 (RECQ1); AID 2549, 2010; RECQ1 DNA unwinding, red fluorescence kinetic read; 240,000 tested, 0.54% active; Potency, µM (series often up to 57.3 µM), without a hit: at the top dose activity, negative = inhibition, actives largely listed as inhibitors; ATP-dependent DNA helicase Q1 (Homo sapiens), P46063;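 further: plate controls were vehicle for no effect and no enzyme for full effect; nearly all actives have a fitted effect of over 30% in size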
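50 nM RECQ1T1 preincubated 15 min with compound in Tris pH 8.0 buffer with MgCl2, DTT, Tween-20 and 2.5 ug/ml poly(dI-dC); started with 200 nM TAMRA/BHQ-2 forked duplex and 2 mM ATP. Unwinding read as fluorescence (525/598 nm), two reads 2 h apart.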
APEX1 inh: qHTS Assay for Inhibitors of the Human Apurinic/apyrimidinic Endonuclease 1 (APE1); recombinant APE1, TAMRA/BHQ-2 abasic DNA cleavage fluorescence; Potency, µM (doses to about 65.8 µM), for the others: top-dose activity change, negative = inhibition, actives largely listed as inhibitors; 350,000 tested, 0.35% active;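 further: plate controls were vehicle for no effect and reference inhibitor for full effect; nearly all actives have a fitted effect of over 55% in size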
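Substrate: short duplex with […] THF abasic site, 5'-TAMRA and 3'-BHQ-2, 50 nM final. APE1 at 0.75 nM, preincubated 15 min RT with compound. Fluorescence increase from first to third read measured activity.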
KDM4E inh: qHTS Assay for Inhibitors of Human Jumonji Domain Containing 2E (JMJD2E) | 230,000 tested, 1.6% active | Potency, µM (titrated, usually from 57.1 µM), without a hit: at the highest dose activity change, negative = inhibition, most hits filed as inhibitors | Lysine-specific demethylase 4E (Homo sapiens), B2RXH2 | JMJD2E catalytic domain, FDH-coupled NADH fluorescence (FDH is formaldehyde dehydrogenase);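 further: 0% = wells with enzyme and -100% = buffer wells without enzyme; nearly all actives have a fitted effect of over 50% in size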
An asterisk follows results filed as active; ! = not confirmed by another sample; [ ] = dose if it differs, or a comment. Unless noted, the call rests on the fitted dose curve; in most records, active means well fitted curve in the direction sought with a large enough effect; inconclusive means small, poorly fitted or top-dose-only effect, or another doubt; inactive means no such curve, though single readings can be large; an effect the other way counts as inactive or inconclusive. Unless noted, on the % scale 0 is the no-effect control and ±100 the full control effect; potency means the concentration at half of the fitted maximal effect.

Results for CC1=NN(c2ccc(Cl)cc2)C(=O)C1C(c1cccc(O)c1)c1c(C)[nH]n(-c2ccc(Cl)cc2)c1=O (stereo not drawn) ?
L3MBTL1 block: -21.0%; GoLoco inh red: -0.7%; BLM helicase inh: -4.4%; RECQ1 inh: 2.8%; APEX1 inh: -4.4%; KDM4E inh: 3.16µM*

What do the screens show for `Nc1[nH]c(N=NC(=O)c2ccccc2)c2ccccc12`?
L3MBTL1 block: 11.1%; GoLoco inh red: 9.4%; BLM helicase inh: -0.8%; RECQ1 inh: 5.0%; APEX1 inh: 1.6%; KDM4E inh: 3.1%

How did CNc1ncnc(Sc2nc(N)nc3nc[nH]c23)c1[N+](=O)[O-] do in these assays?
GoLoco inh red: -1.6%[14.2 µM]

How did NC(=S)n1[nH]c(-c2ccc([N+](=O)[O-])cc2)c(N=Nc2cccc([N+](=O)[O-])c2)c1=O do in these assays?
L3MBTL1 block: inconclusive; GoLoco inh red: 5.2%; BLM helicase inh: 17.8µM*; RECQ1 inh: -1.5%; APEX1 inh: inconclusive; KDM4E inh: inconclusive

What do the screens show for `CCNc1ncc2nc(-c3cccs3)c(=O)n(Cc3ccc(F)cc3)c2n1`?
GoLoco inh red: 3.4%; BLM helicase inh: -2.9%; RECQ1 inh: -13.0%; APEX1 inh: inconclusive

What do the screens show for `Cc1ccc(C(OCC(C)(C)C[N+](C)(C)C)c2ccccc2)cc1` (stereo not drawn)?
GoLoco inh red: 8.91µM*; BLM helicase inh: 0.3%; RECQ1 inh: -9.4%; APEX1 inh: 6.3%; KDM4E inh: 4.2%

How did O=C(NCCOCCn1c(=O)oc2ccccc21)Nc1ccc(F)cc1 do in these assays?
BLM helicase inh: 1.4%

Results for Cc1ccc2oc(=O)c3cc(C(=O)Nc4ccc(F)cc4F)sc3c2c1 ?
BLM helicase inh: -5.1%

Results for COC(=O)CCCC1=CC2=C(c3ccccc3)C(=O)C(C)(OC(=O)C3CCCC3)C(=O)C2=CN1CCCOC(C)C (stereo not drawn) ?
GoLoco inh red: 30.2%[14.2 µM]; BLM helicase inh: -12.0%[12.4 µM]; RECQ1 inh: 16.4%[11.5 µM]; APEX1 inh: -3.5%[12.4 µM]; KDM4E inh: 3.55µM*

Results for COC(=O)c1[nH]c(=O)c2ccccc2c1O ?
L3MBTL1 block: -4.1%; GoLoco inh red: 8.8%; BLM helicase inh: -16.9%; RECQ1 inh: -3.5%; APEX1 inh: inconclusive; KDM4E inh: inconclusive

What do the screens show for `CC1(CC(=O)N/N=C/c2cc(Br)c(O)cc2O)OCCO1`?
L3MBTL1 block: 13.6%; GoLoco inh red: 2.0%; BLM helicase inh: -0.2%; RECQ1 inh: -11.9%; APEX1 inh: -6.0%; KDM4E inh: 25.1µM*

How did CCOc1ccc(N=Nc2ccc(O)c3ncccc23)cc1 do in these assays?
BLM helicase inh: -11.4%; APEX1 inh: 19.5%

How did CN(C)CCn1nnnc1SCC1=C(C(=O)O)N2C(=O)[C@@H](NC(=O)Cc3csc(N)n3)[C@H]2SC1 do in these assays?
L3MBTL1 block: 28.2µM*; APEX1 inh: inconclusive

What do the screens show for `Oc1cc(-c2cccnc2)cc2cccnc12`?
L3MBTL1 block: 7.94µM*; APEX1 inh: -4.7%

How did S=c1[nH]nc(-c2n[nH]c3c2CCC3)n1/N=C/C=C/c1ccco1 do in these assays?
L3MBTL1 block: 28.2µM*; GoLoco inh red: -1.4%; BLM helicase inh: -7.2%; RECQ1 inh: 12.6µM*; APEX1 inh: inconclusive; KDM4E inh: 28.2µM*

How did O=C(O)c1cc(O)c2c(c1)[C@@H]([C@H]1c3cc(C(=O)O)cc(O)c3C(=O)c3c(O[C@@H]4O[C@H](CO)[C@@H](O)[C@H](O)[C@H]4O)cccc31)c1cccc(OC3O[C@H](CO)[C@@H](O)[C@H](O)[C@H]3O)c1C2=O (stereo partly drawn) do in these assays?
L3MBTL1 block: 0.159µM*; APEX1 inh: 0.0844µM*

How did CN1C(=O)N(C)C2=NNC=NC2(O)C1=O (stereo not drawn) do in these assays?
GoLoco inh red: -1.5%; BLM helicase inh: 28.2µM*; RECQ1 inh: -3.4%; APEX1 inh: 13.2%; KDM4E inh: inconclusive

What do the screens show for `CCOc1ccccc1NC(=O)c1ccc(OCC)c([N+](=O)[O-])c1`?
L3MBTL1 block: 11.0%; GoLoco inh red: 2.1%; BLM helicase inh: -1.2%; RECQ1 inh: 0.3%; APEX1 inh: 1.5%; KDM4E inh: 0.5%

What do the screens show for `CCN(CC)c1ccc(C=C2C(=O)OC3(CCCCC3)OC2=O)cc1`?
L3MBTL1 block: -22.3%; GoLoco inh red: 239.3%; BLM helicase inh: -4.5%; RECQ1 inh: 31.6µM*; APEX1 inh: -4.6%; KDM4E inh: -20.9%

What do the screens show for `CCC1=Nc2cc(C(=O)N3CCC(C)CC3)ccc2Sc2ccc(C)cc21`?
BLM helicase inh: -11.1%

How did COc1ccc(/C=C/C2=CCN(Cc3ccc(OC)cc3)CC2)cc1 do in these assays?
GoLoco inh red: -3.2%; BLM helicase inh: -2.9%; RECQ1 inh: -6.1%; APEX1 inh: 4.1%; KDM4E inh: 28.2µM*

How did O=C(N/N=C/c1cc(Cl)ccc1O)c1cccnc1 do in these assays?
L3MBTL1 block: -75.4%; BLM helicase inh: 0.3%; APEX1 inh: -6.7%

Results for O=C(/C=C/c1ccc(O)c(O)c1)OC(Cc1ccc(O)c(O)c1)C(=O)O (stereo not drawn) ?
GoLoco inh red: -38.1%; BLM helicase inh: -1.6%; RECQ1 inh: 12.6µM*!; APEX1 inh: 1.26µM*!; KDM4E inh: 3.98µM*

What do the screens show for `O=C1N/C(=C/c2cccn2-c2ccccc2)C(=O)N1Cc1ccccc1F`?
L3MBTL1 block: 1.1%; GoLoco inh red: 16.2%; BLM helicase inh: -5.0%; RECQ1 inh: 2.8%; APEX1 inh: 1.5%; KDM4E inh: -6.6%

Results for O=[N+]([O-])c1ccc(O)c(/C=N/NC2=NS(=O)(=O)c3ccccc32)c1 ?
L3MBTL1 block: inconclusive; GoLoco inh red: 13.4%; BLM helicase inh: -1.3%; RECQ1 inh: 2.0%; APEX1 inh: 4.5%; KDM4E inh: 22.4µM*

How did O=C(NCCN1CCOCC1)NC1(C(F)(F)F)Oc2ccc(Cl)cc2O1 (stereo not drawn) do in these assays?
L3MBTL1 block: 5.4%; GoLoco inh red: -9.1%; BLM helicase inh: 4.4%; RECQ1 inh: -3.3%; APEX1 inh: -4.8%; KDM4E inh: 3.16µM*
